Bioassay records: PubChem BioAssay, National Center for Advancing Translational Sciences (NCATS)
This excerpt belongs to a sample that is enriched for hits.
Pf Dd2 inh: inhibitors of Plasmodium falciparum Dd2 growth | P. falciparum Dd2 growth, SYBR Green, 72 h | Potency, µM (top dose mostly 28.9 µM), for the others: at the top dose activity, negative = inhibition, usual class: inhibitors | 120,000 tested, 4.3% active | AID 1347417; active means well fitted inhibition curve with a large enough effect;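 further: plate controls were DMSO vehicle for no effect and reference drug for full effect; nearly all actives have a fitted effect of over 65% in size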
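Infected erythrocytes (Dd2, 0.3% parasitemia, 2.5% hematocrit final) are added to compound in RPMI-1640/Albumax II medium, grown 72 h at 37C in low oxygen, then lysed with saponin/Triton-X containing SYBR Green and read by fluorescence.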
* = called active by the depositor; i = inactive; [ ] = another dose, or the depositor's remark. Potency means the concentration at half of the fitted maximal effect.

SMILES	Pf Dd2 inh
COc1ccccc1NC(=O)Cn1nc2c(cc1=O)CN(C(C)=O)CC2	i
Cc1cc(C(F)(F)F)nn1CC(=O)N1CC(CO)C2(CCNCC2)C1 (centres undefined)	-4%
COc1ccc(-c2cc(N3CCCC(NC(=O)Cc4cccs4)C3)n[nH]2)cc1 (centres undefined)	-11%
CCc1ccc(-n2c(N3CCN(c4ccc(F)cc4)CC3)nc3ccccc3c2=O)cc1	5.6µM*
Cc1ccc(-c2cn3c(n2)N(C(=O)c2cnn4cccnc24)CCC3)cc1	-6%
Cn1cc(-c2ccccc2)cc1C(=O)O	i
COC(=O)[C@@H]1Cc2ncn(C)c2CN1S(=O)(=O)Cc1ccccc1	6%[44.1 µM]
Cc1ccc(C(=O)N2CCCC(n3cc(-c4nc(C(C)C)no4)nn3)C2)cc1 (centres undefined)	-18%
Cc1nc(N2CCC(NC(=O)c3ccco3)CC2)cc(C(F)(F)F)n1	i
Cc1cc(C)nc(-n2nc(C)c3c2N(Cc2ccccc2C)C(=O)CC3c2ccc(Cl)cc2)n1 (centres undefined)	8.9µM*
O=C(c1cccc(C(F)(F)F)c1)N1CCC(Oc2ncccc2C(=O)N2CCCCC2)C1 (centres undefined)	i
CCS(=O)(=O)N1CCC(Cc2nncn2Cc2ccccc2)C1 (centres undefined)	0%
CN1CCN(Cc2nc(C3(O)CCN(Cc4ccccc4)CC3)cs2)CC1	i
Cc1cc(CN2C[C@@H](CO)[C@H](C(=O)NC3CC3)C2)n(C)n1	5%
CC(=O)NCC(=O)N1Cc2ccccc2CC2(CCCN(C)C2)C1 (centres undefined)	5%
NCCCC(=O)N1CCC2(CC1)CN(C(=O)Cc1ccc(Cl)cc1)CCO2	8%
O=C(CCc1ccnc(N2CCCC2)c1)N1CCN(c2cccc(Cl)c2)CC1	5µM*
Cc1cn2nnc(C(=O)N3CCC(C(=O)NC4CCCCC4)CC3)c2c(=O)[nH]1	-11%
Cc1ccc(C(=O)N2CCC3(CC2)C(=O)Nc2ccccc23)cc1	47%
CCOC(=O)c1ccc(NC(=O)Cn2cc(C(=O)c3cccs3)c3ccccc32)cc1	-4%
CC(=O)Nc1ccc(-c2nnc3n2CCCC3)cc1	25%
COc1ccc(-c2noc(-c3cccn3CC(=O)NCCc3ccccc3)n2)cc1F	0.25µM*
O=C(C1CN(S(=O)(=O)c2ccccc2)CC12CCCCC2)N1CCOCC1 (centres undefined)	7%
N#Cc1ccc(CN2CCCC(c3nc(-c4cccnc4)no3)CCNC(=O)CC2)cc1 (centres undefined)	4µM*
COc1ccc(OC)c(S(=O)(=O)N2CCc3nn(CC4CC4)c(=O)n3CC2)c1	-8%
SMILES	Pf Dd2 inh
COc1cccc(CC(=O)N2CCC3(CC2)CC(OCC2CC2)CCO3)c1 (centres undefined)	-11%
Cc1cnn(CCC(=O)N2C[C@@H](CO)[C@H](c3nc(C4CC4)no3)C2)c1	i
Cc1ccc(CN2CCc3nc(N4CCN(c5ccccc5F)CC4)ncc3C2)cc1C	-7%
O=C1NCc2ccccc2CC12CCN(Cc1cc(F)ccc1O)C2 (centres undefined)	11µM*
CC(C)n1cc2cc(C(=O)NCc3cccnc3)sc2c1	i
COc1ccc(C(=O)N2CCC3(CC2)NC(=O)N(c2ccccc2)N3)cc1	7%
Cn1c(CNC(=O)c2cc[nH]c2C2CCCNC2)nc2ccccc21 (centres undefined)	-4%
COc1ccc(-c2cc(C[C@H]3CNCC[C@H]3CC(=O)N3CCN(C)CC3)no2)cc1	-19%[44.1 µM]
CC(C)(C)C1CCc2c(sc(NC(=O)C3c4ccccc4Oc4ccccc43)c2C(N)=O)C1 (centres undefined)	13µM*
CC(=O)c1ccc(NC(=O)c2cc3sccc3n2Cc2ccc(F)cc2)cc1	-12%
O=C(N[C@H]1[C@@H]2CCO[C@@H]2[C@@H]1C1CCCC1)c1ccccc1OC(F)F	-14%
Cc1nc(NCc2csc(-c3cnccn3)n2)cc(C2CC(O)C2)n1 (centres undefined)	-27%
Cc1cc(C)c(/C=C/c2onc(C)c2S(=O)(=O)N2CCC(C(=O)NCc3ccco3)CC2)c(C)c1	11µM*
C=Cc1ccc(Cn2c(C)c(CNCc3cccc(Br)c3)c(C(=O)O)c2C)cc1	-17%
Cc1ccc(C)c(S(=O)(=O)N2CCCC(Cn3c(C)nc4cccnc43)C2)c1 (centres undefined)	-47%
CCCN1CCC(N2CCCC(Cc3ccccc3)(C(=O)OCC)C2)CC1 (centres undefined)	5µM*
CN1CC(=O)N(C2CCCNC2)Cc2c1ncnc2N1CCN(Cc2ccccc2)CC1 (centres undefined)	6%
